Results published in PubChem BioAssay (NCATS).
Values joined by “and” are separate entries in the source; they are usually repeats but may differ in a detail not shown here. Equal values may be shown once. Inconclusive results are not listed. Entries that show only a call come without a potency. Active and inactive are the calls of the source. Calls follow the shape of the dose curve; as a rule, active = well fitted cell-killing curve with a large enough effect; inconclusive = small, poorly fitted or top-dose-only effect; inactive = no such curve, though single readings can be large or run the other way.
Potency is read from the fitted curve at half-maximal effect.

Assay: qHTS of pediatric cancer cell lines to identify multiple opportunities for drug repurposing: Primary screen for LAN-5 cells (AID 1347100)
Settings: LAN-5 neuroblastoma viability, CellTiter-Glo luminescence, 48 h; series mostly up to 46 µM
Source text: Drug repurposing or repositioning has been offered as a strategy for drug development in oncology programs. This approach has special potential for childhood cancers and other rare or orphan diseases, where the expected return on new drug development has been a disincentive to pharmaceuticals.
In this project we exploit the poly-pharmacology of drugs to discover new indications via phenotypic screening of a panel of 19 well-characterized cell lines derived from solid tumors seen in children and adolescents. The goal is to identify approved drugs with previously unrecognized anticancer properties that has the potential to reveal new mechanisms and biological processes involved in carcinogenesis or drug resistance. We employed a titration-based paradigm (quantitative high-throughput screening or qHTS), where all compounds were tested at multiple concentrations for their effect on cell viability. Concentration-response curves (CRCs) were derived directly from the primary screen, and both potency and efficacy values were used to identify compounds with robust bioactivity profiles. We screened the NIH Chemical Genomics Center (NCGC) Pharmaceutical Collection (NPC) and Mechanism Interrogation Plate (MIPE) small molecule collections of approved and investigational compounds against these cell lines; and measured metabolically active cells after 48 hours of compound treatment as a proxy for cell viability.
Assay Submitter: Nathalia J. Martinez, National Center for Advancing Translational Sciences, National Institutes of Health, Rockville, MD, USA; email: natalia.martinez@nih.gov
[1] Shen, M et al. Quantitative high-throughput phenotypic screening of pediatric cancer cell lines identifies multiple opportunities for drug repurposing. Oncotarget 2017 Dec 19;9(4):4758-4772. PMID 29435139.
The cells were obtained from University of North Carolina (UNC), Pediatric Preclinical Testing Program (PPT), and Coriell Institute (CI).
qHTS cell viability assay:
Cells were assayed in growth media at a density of 500-1,000 cells/well. Five microliters of cells were dispensed into 1,536-well, white, solid-bottom, TC-treated plates (Greiner Bio One) using a multidrop dispenser and incubated at 37 degrees C, 5% CO2, under a humidified atmosphere for 5 hours. Twenty-three nanoliters of compounds and controls (neutral control DMSO or positive control bortezomib at final concentration of 2.3 µM) were subsequently transferred by Kalypsys pintool. For primary screens, the MIPE collection was tested at 11-point dilutions (final concentrations range from 0.78 nM to 46 µM) and the NPC collection at 8-point dilutions (final concentrations range from 0.59 nM to 46 µM). Compounds tested in follow-up screens were assayed at 11-point dilutions. Cells were incubated for 48 hours, followed by addition of 3 µL of CellTiter-Glo (Promega). After a 15 min incubation at room temperature, samples were analyzed for luminescence intensity using a ViewLux High-throughput CCD imager equipped with clear filters.
For CCCc1nc2c(C)cc(-c3nc4ccccc4n3C)cc2n1Cc1ccc(-c2ccccc2C(=O)O)cc1, the Potency was “inactive”. In the case of Clc1cccc(Cl)c1NC1=NCCN1, the Potency is reported as “inactive”. In the case of CCCc1nn(C)c2c(=O)[nH]c(-c3cc(S(=O)(=O)N4CCN(C)CC4)ccc3OCC)nc12, the Potency is reported as “inactive”. For Cc1cnc(Nc2ccc(OCCN3CCCC3)cc2)nc1Nc1cccc(S(=O)(=O)NC(C)(C)C)c1, the Potency was “inactive”. With Nc1nc2[nH]cc(CCc3ccc(C(=O)N[C@@H](CCC(=O)O)C(=O)O)cc3)c2c(=O)[nH]1 the Potency was “inactive”. In the case of C[C@H](NC(=O)Cc1cc(F)cc(F)c1)C(=O)N[C@@H]1C(=O)N(C)c2ccccc2-c2ccccc21, the Potency is reported as “inactive”. In the case of O=C(Nc1ccc(F)c(C(F)(F)F)c1)Nc1nnc(-c2ccncc2)s1, the Potency is reported as “inactive”. For C1COC(NC(C2CC2)C2CC2)=N1, the Potency was “inactive”. In the case of N=c1nc(N2CCCCC2)cc(N)n1O, the Potency is reported as “inactive”. In the case of Cn1cnc([N+](=O)[O-])c1Sc1ncnc2nc[nH]c12, the Potency is reported as 6.79 µM (active) and 5.26 µM (active). For CC[C@H](Nc1ncnc2nc[nH]c12)c1nc2cccc(F)c2c(=O)n1-c1ccccc1, the Potency was 20.9 µM (active). In the case of Cc1cccc(-c2nn(C(=S)Nc3ccccc3)cc2-c2ccnc3ccccc23)n1, the Potency is reported as “inactive”. With O=C(Nc1nc2ccccc2n1CCN1CCOCC1)c1cccc([N+](=O)[O-])c1 the Potency was 3.72 µM (active). In the case of O=C(O)CCc1ccc(NCc2cccc(Oc3ccccc3)c2)cc1, the Potency is reported as “inactive”. In the case of COc1ccc(-c2oc3cc(OC)ccc3c2C(=O)c2ccc(C#N)cc2)cc1, the Potency is reported as 0.833 µM (active). In the case of CCCC(CCC)C(=O)O, the Potency is reported as “inactive”. With COc1c(Cl)cc2c([nH]c3cnccc32)c1NC(=O)c1cccnc1C the Potency was “inactive”. For CS(=O)(=O)Oc1ccc2c(NC(N)=O)c(C(=O)c3ccc(Cl)cc3Cl)oc2c1, the Potency was 2.09 µM (active). For NCCc1ccc(O)c(O)c1, the Potency was “inactive”. In the case of CN(C)c1ccc(Nc2nc(N)n(C(=O)c3c(F)cccc3F)n2)cc1, the Potency is reported as 0.833 µM (active). For COc1nc(-c2ccc3c(c2)OCO3)n(-c2ccc(NC(=O)CSc3ccccc3)cc2)n1, the Potency was “inactive”. With NCCCC(N)(C(=O)O)C(F)F (stereo not given) the Potency was “inactive”. With N#CC[C@H](C1CCCC1)n1cc(-c2ncnc3[nH]ccc23)cn1 the Potency was 18.7 µM (active). With CC(C)(C)OC(=O)CN(Cc1ccc(Cl)cc1)Cc1ccc([N+](=O)[O-])s1 the Potency was “inactive”. With CN(C)C(=O)c1ccc(S(=O)(=O)c2ccc(NC(=O)[C@@](C)(O)C(F)(F)F)c(Cl)c2)cc1 the Potency was “inactive”. With CCn1cc(C(=O)O)c(=O)c2cc(F)c(N3CCNC(C)C3)c(F)c21 (stereo not given) the Potency was “inactive”. In the case of N[C@@H]1CONC1=O, the Potency is reported as “inactive”. With CCC(C)N(C)C(=O)c1cc2ccccc2c(-c2ccccc2Cl)n1 (stereo not given) the Potency was “inactive”. With Clc1ccc(Nc2nnc(Cc3ccncc3)c3ccccc23)cc1 the Potency was “inactive”. With COc1ccc([C@@H]2CC(=O)c3c(O)cc(O[C@@H]4O[C@H](CO[C@@H]5O[C@@H](C)[C@H](O)[C@@H](O)[C@@H]5O)[C@@H](O)[C@H](O)[C@@H]4O)cc3O2)cc1O the Potency was “inactive”. In the case of S=C(NCc1ccc2c(c1)OCO2)N1CCN(c2ncnc3c2oc2ccccc23)CC1, the Potency is reported as 30.3 µM (active). For Cc1cc([C@@H](C)Nc2ccccc2C(=O)O)c2nc(N3CCOCC3)cc(=O)n2c1, the Potency was 34 µM (active). With Cc1ccccc1C(OCCN(C)C)c1ccccc1 (stereo not given) the Potency was “inactive”. For COc1cccc2cc(-c3nc(C4CCC(C(=O)O)CC4)n4ncnc(N)c34)[nH]c12 (stereo not given), the Potency was “inactive”. In the case of COc1cc2c(cc1OC)CN(CCc1ccc(NC(=O)c3cccc4c(=O)c5cccc(OC)c5[nH]c34)cc1)CC2, the Potency is reported as “inactive”. For Cc1c(CN2CCN(C(=O)C(C)C)CC2)sc2c(N3CCOCC3)nc(-c3cnc(N)nc3)nc12, the Potency was 0.662 µM (active). With CCOc1cc(C=C2C(=O)N(c3ccccc3)N=C2C)cc(Cl)c1OCC(=O)OC the Potency was 18.7 µM (active). In the case of O=S(=O)(N=Cc1c(O)ccc2ccccc12)c1cccs1, the Potency is reported as “inactive”. In the case of CNC(=O)c1ccc(N2C(=S)N(c3ccc(C#N)c(C(F)(F)F)c3)C(=O)C2(C)C)cc1F, the Potency is reported as “inactive”. For C[C@]12CCC(=O)C=C1CC[C@@H]1[C@@H]2[C@@H](O)C[C@@]2(C)[C@H]1CC[C@]2(O)C(=O)CO, the Potency was “inactive”.
